Reference: PubChem BioAssay (NCI)
The panel holds about 79,000 compounds, 15% with a hit somewhere; the sample as a whole holds those more often. A number with no mark means an inactive call. Active and inactive are the calls of the source. Cut-off read from the data, not from the text of the source: active = growth inhibition above about 70%; inactive = the rest.

Experiment: NCI Yeast Anticancer Drug Screen. Data for the bub3 strain (AID 167)
Conditions: S. cerevisiae bub3 mutant strain, at 50.0 µM (retest, dose inferred, filed as 5.0), stronger effect = higher value
Procedure, shortened: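 Screening used yeast with an engineered genetic alteration affecting cell cycle control. Compound-exposed cultures were compared with vehicle cultures, and reduced growth was taken as inhibition.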

SMILES	growth inhibition
CC1=CC2OC3CC4OC(=O)/C=C/C=C/C(C(C)O)OCC(=O)C(C)CC(=O)OCC2(CC1)C4(C)C31CO1 (stereo unspecified)	99% (active)
Cc1cc(=O)oc2c3c(ccc12)OC(c1ccc(Br)cc1)CC3=O (stereo unspecified)	23%
OCC(O)C(O)C(O)/C=N\Nc1ccccc1 (stereo unspecified)	31%
CN(C)Cc1ccc2[nH]c3c(c2c1)CCCC3	85% (active)
CC(C)CCCC(C)C1CCC2C3CC=C4OC(=O)CCC4(C)C3CCC12C (stereo unspecified)	91% (active)
CC(C(=O)c1ccc2cc(Br)c3ccccc3c2c1)N(C)C (stereo unspecified)	99% (active)
O=[N+]([O-])c1ccccc1SCc1ccccc1	79% (active)
C(=P(c1ccccc1)(c1ccccc1)c1ccccc1)[P+](c1ccccc1)(c1ccccc1)c1ccccc1	99% (active)
CCOC(=O)N1CCN(C(=S)N/N=C(\C)c2ncccn2)CC1	99% (active)
CCC1(C)C(C#N)(C#N)C1(C#N)C#N	95% (active)
Cc1ccccc1C(O)(c1ccccc1C)C1(O)CCN(C)CC1	-11%
Oc1c(C(Nc2ccccn2)c2ccccc2)ccc2cccnc12 (stereo unspecified)	97% (active)
Cc1ccc(C(CN(C)C)C(=O)c2ccccc2)cc1C (stereo unspecified)	97% (active)
COC(=O)/C=C(\NC1CC(OC2C[C@](O)(C(C)=O)Cc3c(O)c4c(c(O)c32)C(=O)c2c(OC)cccc2C4=O)OC(C)C1O)C(=O)OC (stereo partly specified)	98% (active)
CC1(C)C/C(=N/NC(N)=S)C(=NO)/C(=N\NC(N)=S)C1	34%
Cc1cc2c(c(C(N)=O)c1C)-c1cccc(F)c1C2=O	32%
